Source: PubChem BioAssay (EPA / NIEHS)
Activity calls are given as the source filed them. Rule for the calls: active = hit-call score of the fitted dose curve at least 0.9, where 1 is the maximum; inactive = score below 0.9.

Tests used:
[1] = ATG_CRE_CIS: Attagene CIS-FACTORIAL HepG2 Assay for human cAMP Responsive Element (CRE) binding protein 3 (AID 2282926); conditions: HepG2 CRE cis-reporter, Attagene multiplexed mRNA; actives raise or lower the signal
Method in brief: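 Multiplexed transcription-unit reporters transfected into HepG2; 24 h dosing; RT-PCR/capillary electrophoresis fluorescence read-out; bidirectional fit vs DMSO.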

[2] = target: CCAAT/enhancer-binding protein beta (Homo sapiens) (UniProt P17676); experiment: ATG_C_EBP_CIS: Attagene CIS-FACTORIAL HepG2 Assay for human CCAAT/Enhancer Binding Protein (C/EBP) beta (AID 2282927); conditions: HepG2 Attagene cis-factorial transcription factor reporter; actives raise or lower the signal
CCAAT/enhancer-binding protein beta (Homo sapiens), sequence (P17676 whole entry, looked up): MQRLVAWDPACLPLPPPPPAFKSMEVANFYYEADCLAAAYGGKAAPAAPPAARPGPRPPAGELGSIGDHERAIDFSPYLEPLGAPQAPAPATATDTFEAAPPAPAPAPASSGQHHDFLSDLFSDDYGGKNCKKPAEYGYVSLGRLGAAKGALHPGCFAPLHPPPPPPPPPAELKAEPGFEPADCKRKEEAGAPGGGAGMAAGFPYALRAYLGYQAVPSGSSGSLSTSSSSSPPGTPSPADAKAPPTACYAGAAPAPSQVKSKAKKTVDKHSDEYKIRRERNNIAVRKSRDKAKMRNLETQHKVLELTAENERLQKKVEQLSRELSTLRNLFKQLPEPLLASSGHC
Method in brief: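 RT-PCR/capillary electrophoresis fluorescence of reporter mRNA, 24 h post-dose, in HepG2 cells carrying transfected cis-promoter reporter units. Bidirectional curve fitting against DMSO baseline captures gain or loss of signal.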

[3] = ATG_DR4_LXR_CIS: Attagene CIS-FACTORIAL HepG2 Assay for human Liver X Receptor (LXR), DR4 submotif (AID 2282929); conditions: HepG2 Attagene DR4 cis-reporter, mRNA transcription; actives raise or lower the signal
Method in brief: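 Cells were transfected with multiple reporter transcription units, exposed to chemicals for 24 hours, then lysed for RNA. Reporter mRNA induction was measured by RT-PCR with capillary electrophoresis detection and fitted in both directions relative to DMSO.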

[4] = target: Aryl hydrocarbon receptor (Homo sapiens) (UniProt P35869); experiment: ATG_Ahr_CIS: Attagene CIS-FACTORIAL HepG2 Assay for human Aryl Hydrocarbon Receptor (Ahr) (AID 2282930); conditions: HepG2 AhR cis-factorial reporter transcription; actives raise or lower the signal
Aryl hydrocarbon receptor (Homo sapiens), sequence (P35869 whole entry, looked up): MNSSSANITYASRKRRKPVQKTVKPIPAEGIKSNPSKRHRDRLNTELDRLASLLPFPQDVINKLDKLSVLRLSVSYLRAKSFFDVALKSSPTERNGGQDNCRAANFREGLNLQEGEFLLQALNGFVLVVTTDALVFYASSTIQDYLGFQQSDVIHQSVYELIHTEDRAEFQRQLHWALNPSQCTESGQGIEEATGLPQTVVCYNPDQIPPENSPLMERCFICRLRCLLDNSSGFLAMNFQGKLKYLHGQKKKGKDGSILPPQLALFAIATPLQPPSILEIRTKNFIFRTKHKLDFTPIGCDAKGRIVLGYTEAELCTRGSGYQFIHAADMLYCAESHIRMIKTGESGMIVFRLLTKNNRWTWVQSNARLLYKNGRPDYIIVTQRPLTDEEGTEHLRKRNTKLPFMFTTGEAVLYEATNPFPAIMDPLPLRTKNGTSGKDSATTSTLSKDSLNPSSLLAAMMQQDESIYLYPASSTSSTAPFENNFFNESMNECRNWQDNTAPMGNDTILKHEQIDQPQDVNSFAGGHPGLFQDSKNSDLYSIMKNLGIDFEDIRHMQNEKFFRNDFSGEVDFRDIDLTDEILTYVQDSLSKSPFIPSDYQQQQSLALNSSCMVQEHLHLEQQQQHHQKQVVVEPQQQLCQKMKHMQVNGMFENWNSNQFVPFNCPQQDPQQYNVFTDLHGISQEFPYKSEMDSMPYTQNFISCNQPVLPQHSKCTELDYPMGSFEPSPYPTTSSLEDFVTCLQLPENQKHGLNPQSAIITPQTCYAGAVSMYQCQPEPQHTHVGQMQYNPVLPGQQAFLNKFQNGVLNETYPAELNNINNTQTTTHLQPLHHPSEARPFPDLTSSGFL
Method in brief: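 HepG2 cells transiently transfected with cis-element-driven multiplexed reporter transcription units; endogenous transcription factor activity measured as reporter mRNA 24 h after dosing. RT-PCR, 6-FAM labelling, HpaI digestion, capillary electrophoresis; bidirectional fitting versus DMSO baseline.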

[5] = ATG_AP_1_CIS: Attagene CIS-FACTORIAL HepG2 Assay for human Activator Protein 1 (AP-1) (AID 2282931); conditions: HepG2 Attagene cis-factorial AP-1 reporter mRNA; actives raise or lower the signal
Method in brief: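 Endogenous transcription-factor activity in human HepG2 liver cells is read through a cis-promoter reporter transcript, sampled 24 h after dosing. Detection uses RT-PCR with capillary electrophoresis; values come from bidirectional fitting relative to DMSO.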

[6] = ATG_AP_2_CIS: Attagene CIS-FACTORIAL HepG2 Assay for human Activator Protein 2 (AP-2) (AID 2282932); conditions: HepG2 AP-2 cis-reporter, Attagene transcription factor profiling; actives raise or lower the signal
Method in brief: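 HepG2 cells were transiently transfected with multiple cis-promoter reporter transcription units and dosed for 24 h. Reporter mRNA was measured by RT-PCR with capillary electrophoresis fluorescence; bidirectional fits relative to DMSO baseline.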

[7] = ATG_BRE_CIS: Attagene CIS-FACTORIAL HepG2 Assay for human Bone Morphogenetic Protein (BMP) Response Element (BRE) (AID 2282933); conditions: HepG2 BMP response element reporter, Attagene transcription factor profiling; actives raise or lower the signal
Method in brief: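 A HepG2 multiplex reporter system measured inducible reporter mRNA 24 h post-dosing. Detection: RT-PCR, 6-FAM primer extension, HpaI digestion, capillary electrophoresis. Activity fitted bidirectionally relative to DMSO.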

[8] = target: Retinoic acid receptor alpha (Homo sapiens) (UniProt P10276); experiment: ATG_DR5_RAR_CIS: Attagene CIS-FACTORIAL HepG2 Assay for human Retinoic Acid Receptor Alpha (RARE), DR5 submotif (AID 2282934); conditions: HepG2 Attagene cis-factorial RARE DR5 reporter, mRNA; actives raise or lower the signal
Retinoic acid receptor alpha (Homo sapiens), sequence (P10276 whole entry, looked up): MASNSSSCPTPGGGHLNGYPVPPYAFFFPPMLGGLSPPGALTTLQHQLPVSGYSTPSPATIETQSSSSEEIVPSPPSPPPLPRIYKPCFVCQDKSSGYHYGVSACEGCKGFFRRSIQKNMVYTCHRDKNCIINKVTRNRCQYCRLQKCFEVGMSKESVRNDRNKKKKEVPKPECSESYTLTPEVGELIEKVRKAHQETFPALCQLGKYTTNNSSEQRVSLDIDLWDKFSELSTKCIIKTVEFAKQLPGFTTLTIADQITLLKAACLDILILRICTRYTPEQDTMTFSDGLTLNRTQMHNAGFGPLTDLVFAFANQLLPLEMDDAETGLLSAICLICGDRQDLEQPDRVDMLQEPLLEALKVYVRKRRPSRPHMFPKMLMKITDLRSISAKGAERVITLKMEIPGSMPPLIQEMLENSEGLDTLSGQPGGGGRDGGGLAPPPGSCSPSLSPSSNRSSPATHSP
Method in brief: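 HepG2 cells transiently transfected with multiplexed reporter units under cis (DR5 RARE) promoters, so endogenous transcription factor activity is measured. After 24 h compound exposure, reporter mRNA is quantified by RT-PCR with fluorescent labelling and capillary electrophoresis; bidirectional fitting versus DMSO.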

[9] = target: Transcription factor E2F1 (Homo sapiens) (UniProt Q01094); experiment: ATG_E2F_CIS: Attagene CIS-FACTORIAL HepG2 Assay for human E2F Transcription Factor 1 (AID 2282935); conditions: HepG2 Attagene cis-reporter, E2F reporter RNA transcripts; actives raise or lower the signal
Transcription factor E2F1 (Homo sapiens), sequence (Q01094 whole entry, looked up): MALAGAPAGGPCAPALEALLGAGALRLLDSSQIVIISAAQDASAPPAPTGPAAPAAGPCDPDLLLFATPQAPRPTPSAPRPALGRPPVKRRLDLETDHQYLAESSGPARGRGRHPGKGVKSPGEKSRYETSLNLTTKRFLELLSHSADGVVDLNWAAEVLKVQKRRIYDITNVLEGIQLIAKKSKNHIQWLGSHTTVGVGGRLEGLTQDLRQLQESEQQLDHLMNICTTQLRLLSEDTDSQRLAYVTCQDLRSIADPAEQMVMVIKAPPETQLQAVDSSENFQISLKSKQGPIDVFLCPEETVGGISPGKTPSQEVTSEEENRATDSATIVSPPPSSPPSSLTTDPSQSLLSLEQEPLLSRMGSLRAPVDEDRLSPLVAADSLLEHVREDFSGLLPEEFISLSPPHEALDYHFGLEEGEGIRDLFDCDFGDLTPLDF
Method in brief: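 HepG2 cells transiently transfected with multiplexed cis-element reporter units, dosed for 24 h. Reporter mRNA measured by RT-PCR, 6-FAM primer-extension labeling, HpaI digestion and capillary electrophoresis; bidirectional fit versus DMSO baseline.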

[10] = ATG_E_Box_CIS: Attagene CIS-FACTORIAL HepG2 Assay for human Enhancer Box (E-box) (AID 2282936); conditions: HepG2 E-box cis-reporter transcription, actives raise or lower the signal
Method in brief: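 HepG2 cells transiently transfected with multiplexed cis-element reporter units sensing endogenous transcription factor activity; 24 h compound exposure. Reporter mRNA measured by RT-PCR, 6-FAM primer extension, HpaI digestion and capillary electrophoresis; bidirectional fit versus DMSO.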

[11] = ATG_M_61_CIS: Attagene CIS-FACTORIAL HepG2 Assay for M61 Transcription Factor (Internal Marker) (AID 2282937); conditions: HepG2 Attagene CIS-FACTORIAL M61 internal marker reporter; actives raise or lower the signal
Method in brief: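 Cells were transfected with reporter units under cis-regulatory promoters, treated with chemicals for 24 h, then lysed for RNA. Reporter transcripts were quantified by RT-PCR and capillary electrophoresis, and activity was fitted bidirectionally against DMSO.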

[12] = ATG_EGR_CIS: Attagene CIS-FACTORIAL HepG2 Assay for human Early Growth Response 1 (EGR1) (AID 2282938); conditions: HepG2 Attagene CIS-FACTORIAL EGR reporter mRNA; actives raise or lower the signal
Method in brief: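 Endogenous TF activity in HepG2 liver cells was gauged through cis-promoter reporter constructs transiently transfected. After 24 h dosing, reporter mRNA was quantified by RT-PCR and capillary electrophoresis, and curves fitted in both directions versus DMSO.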

[13] = ATG_M_19_CIS: Attagene CIS-FACTORIAL HepG2 Assay for M19 Transcription Factor (Internal Marker) (AID 2282939); conditions: HepG2 Attagene CIS-FACTORIAL M19 internal marker reporter; actives raise or lower the signal
Method in brief: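 Chemical-treated HepG2 (24 h) with MRTU constructs; reporter transcripts detected by fluorescent RT-PCR fragment analysis on capillary electrophoresis. Internal background marker, DMSO as baseline.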

[14] = ATG_ERE_CIS: Attagene CIS-FACTORIAL HepG2 Assay for Estrogen Response Element (ERE) (AID 2282940); conditions: HepG2 ERE cis-reporter, Attagene RNA transcript; actives raise or lower the signal
Method in brief: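 Human liver cells (HepG2) bearing transiently transfected, promoter-regulated reporter units were exposed 24 h. Reporter mRNA induction was detected by capillary electrophoresis of labelled RT-PCR products and fitted bidirectionally to DMSO.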

[15] = ATG_Ets_CIS: Attagene CIS-FACTORIAL HepG2 Assay for human Erythroblast Transformation Specific (ETS) (AID 2282941); conditions: HepG2 ETS cis-reporter transcription, actives raise or lower the signal
Method in brief: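 HepG2 cells transiently transfected with cis-promoter reporter transcription units were dosed for 24 h; reporter mRNA was measured by RT-PCR, 6-FAM primer extension, HpaI digestion and capillary electrophoresis, with bidirectional fitting against DMSO baseline.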

[16] = target: Hepatocyte nuclear factor 3-beta (Homo sapiens) (UniProt Q9Y261); experiment: ATG_FoxA2_CIS: Attagene CIS-FACTORIAL HepG2 Assay for human Forkhead box A2 (FOXA2) (AID 2282942); conditions: HepG2 cis-reporter transcription factor activity, 24 h; actives raise or lower the signal
Hepatocyte nuclear factor 3-beta (Homo sapiens), sequence (Q9Y261 whole entry, looked up): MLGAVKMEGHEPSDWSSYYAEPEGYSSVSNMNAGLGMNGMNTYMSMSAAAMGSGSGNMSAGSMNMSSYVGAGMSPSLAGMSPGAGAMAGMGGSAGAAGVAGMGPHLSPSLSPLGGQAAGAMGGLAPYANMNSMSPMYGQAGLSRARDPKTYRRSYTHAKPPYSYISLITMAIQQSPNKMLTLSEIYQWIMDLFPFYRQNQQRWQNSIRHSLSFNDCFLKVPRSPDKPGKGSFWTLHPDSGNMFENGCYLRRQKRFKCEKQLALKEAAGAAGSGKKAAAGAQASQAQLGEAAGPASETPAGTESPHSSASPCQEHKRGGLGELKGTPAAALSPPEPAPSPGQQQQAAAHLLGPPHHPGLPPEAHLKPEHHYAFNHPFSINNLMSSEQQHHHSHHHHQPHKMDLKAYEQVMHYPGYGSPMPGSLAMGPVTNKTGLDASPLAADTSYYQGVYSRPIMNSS
Method in brief: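 Endogenous transcription factor activity was read in HepG2 cells carrying transiently transfected cis-promoter reporter units. After 24 h dosing, reporter mRNA was quantified by RT-PCR and capillary electrophoresis, and values fitted bidirectionally versus DMSO.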

[17] = ATG_FoxO_CIS: Attagene CIS-FACTORIAL HepG2 Assay for human Forkhead box O (FoxO) (AID 2282943); conditions: HepG2 Attagene cis-reporter, FoxO element, mRNA; actives raise or lower the signal
Method in brief: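 HepG2 cells transiently transfected with cis-promoter-driven multiple reporter transcription units; 24 h after chemical dosing, reporter mRNA quantified by RT-PCR, fluorescent primer extension, HpaI digestion and capillary electrophoresis. Bidirectional fitting versus DMSO baseline.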

[18] = ATG_GATA_CIS: Attagene CIS-FACTORIAL HepG2 Assay for human GATA Binding Protein (AID 2282944); conditions: HepG2 GATA cis-element reporter, Attagene multiplex mRNA; actives raise or lower the signal
Method in brief: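 Transfected cis-reporter HepG2 cells were treated with chemicals for 24 hours. Total RNA was then converted to cDNA, amplified with reporter-specific primers and analysed by fluorescent capillary electrophoresis, using DMSO-treated wells as baseline.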

[19] = ATG_GLI_CIS: Attagene CIS-FACTORIAL HepG2 Assay for human Zinc Finger Protein GLI1 (AID 2282945); conditions: HepG2, Attagene cis-factorial reporter mRNA, GLI element; actives raise or lower the signal
Method in brief: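 HepG2 cells transiently transfected with cis-promoter multiplexed reporter units report endogenous transcription factor activity. After 24 h chemical exposure, reporter mRNA was quantified by RT-PCR, 6-FAM labelling, HpaI digestion and capillary electrophoresis, with bidirectional fitting against DMSO.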

Measured: AC50

OC1CCCCCCCCCCC1
active: [3] 40.5 µM | [14] 26.4 µM
not listed: [19]
inactive: all other assays above

CCC(C)C=O (stereo unspecified)
inactive: all assays above

Cc1cccc(C(=O)O)c1
not listed: [12] | [15] | [18] | [19]
inactive: all other assays above

O=C1CCCCCCCCCCCCCCCO1
active: [4] 61.9 µM
not listed: [3] | [12]
inactive: all other assays above

SCCc1cnccn1
active: [5] 27.8 µM | [7] 23.1 µM
not listed: [6] | [8] | [18]
inactive: all other assays above

C1=CCCC1
not listed: [10]
inactive: all other assays above

CC(C)(Oc1ccc(C2CC2(Cl)Cl)cc1)C(=O)O (stereo unspecified)
not listed: [4]
inactive: all other assays above
